esBAF inh: Bmi1 luciferase reporter increase in mESCs, primary screen, esBAF inhibitor project, mouse ES cells, Bmi1 luciferase knock-in, single point. 24 h; 100% = twice the neutral-well signal. AID 602393, 2012. 350,000 compounds, 2% hits. reporter increase, % at 12.5 µM; in the data active = activation above about 40%; inconclusive = no clear call, values can overlap the other calls;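 also: a rise in the Bmi1 reporter signal indicates esBAF inhibition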
dFosB activator: activators of delta FosB homodimer, primary screen, biochemical, fluorescence polarization, TAMRA-CDK5 oligo, single point. Protein FosB (Mus musculus), P13346. purified delta FosB; percent of positive-control signal above neutral wells. activation, % at 25 µM. 340,000 compounds, 0.99% hits;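 active = mean activation above about 17%, with every replicate also reaching it, limit read from the data, passing the limit was not always enough; inconclusive = only one of the two conditions met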
Target sequence (P13346 whole entry, looked up): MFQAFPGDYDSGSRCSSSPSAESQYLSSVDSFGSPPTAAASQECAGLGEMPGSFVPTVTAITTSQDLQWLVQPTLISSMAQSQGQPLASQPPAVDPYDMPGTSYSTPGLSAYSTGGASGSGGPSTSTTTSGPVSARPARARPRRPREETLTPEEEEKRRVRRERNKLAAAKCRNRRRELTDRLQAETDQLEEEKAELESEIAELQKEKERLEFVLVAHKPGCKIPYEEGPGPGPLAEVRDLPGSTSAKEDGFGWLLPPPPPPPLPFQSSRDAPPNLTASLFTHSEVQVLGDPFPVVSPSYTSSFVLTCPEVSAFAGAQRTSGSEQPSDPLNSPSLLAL
Rtt109 Vps75: inhibitors of C. albicans Rtt109/Vps75 HAT, primary screen, biochemical, ThioGlo CoA-SH fluorescence, plate reader; Histone acetyltransferase RTT109 (Candida albicans (strain SC5314 / ATCC MYA-2876)), …; purified Rtt109/Vps75, 4 h; inhibition, % at 34.9 µM; 330,000 compounds, 0.16% hits; AID 540336, 2011;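 active = inhibition of at least 50% in every replicate; inconclusive = best replicate reaches 50% inhibition but some replicates fall short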
Target sequence (Q5AAJ8 whole entry, looked up): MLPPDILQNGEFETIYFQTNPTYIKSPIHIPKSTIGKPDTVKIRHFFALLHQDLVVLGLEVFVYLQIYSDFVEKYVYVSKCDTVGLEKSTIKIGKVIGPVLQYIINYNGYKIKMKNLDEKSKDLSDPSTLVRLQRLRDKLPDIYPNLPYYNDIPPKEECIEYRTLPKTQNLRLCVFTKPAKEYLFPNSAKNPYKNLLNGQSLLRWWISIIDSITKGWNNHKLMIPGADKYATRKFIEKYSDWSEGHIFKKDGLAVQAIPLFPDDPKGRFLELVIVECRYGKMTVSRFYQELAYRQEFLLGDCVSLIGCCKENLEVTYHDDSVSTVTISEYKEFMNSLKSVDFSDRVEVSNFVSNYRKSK
Dyrk1A ADPGlo: rat Dyrk1A kinase inhibitors, primary screen, biochemical, single point, plate reader. Dual specificity tyrosine-phosphorylation-regulated kinase 1A (Rattus norvegicus), Q63470. ADP-Glo luminescence, NFATc1 peptide. inhibition, % at 12.5 µM. 310,000 compounds, 0.43% hits; in the data active = inhibition above about 50%
CDK5 inh: inhibitors of human CDK5/p35 kinase, primary screen, biochemical, single concentration; 330,000 compounds, 0.01% hits; inhibition, % at 10 µM; Recombinant CDK5/p35, ADP-Glo luminescence, 60 min; AID 488839, 2010; Cyclin-dependent kinase 5 (Homo sapiens) + Cyclin-dependent kinase 5 activator 1 (Homo …;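 active = highest replicate inhibition of at least 50% and at least 75% of replicates reaching 50%; inconclusive = only one of the two criteria met; inactive = both criteria failed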
SMARCA2 activ: SMARCA2 (BRM) function activators, primary screen, cell-based, luminescence, high throughput | MG213 cells, MMTV-luciferase reporter, dexamethasone, overnight | activation, % at 9.1 µM | 370,000 compounds, 1% hits | AID 652017, 2013; in the data active = activation above about 7.8%
SMARCA2 act conf: SMARCA2 (BRM) function activators, confirmation, cell-based, luminescence, triplicate | shares compounds with SMARCA2 activ | MG213 cells, MMTV-luciferase with dexamethasone, overnight; MG213 cells expressing E1A, Rb sequestered; DMSO wells 0%, reference activator 100% | activation, % at 9.1 µM | 3,500 compounds, 30% hits | AID 652260, 2013;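 active = activation above its plate's cutoff, the mean activation of tested wells plus 3 SD, cut at about 7.9% in these data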
VP16 Luc act: GAL4-VP16 luciferase reporter activation, counter-screen for SMARCA2 (BRM) activator project, cell-based, pG5luc, luminescence, high throughput; shares compounds with SMARCA2 activ; HEK293 GAL4-VP16 pG5luc reporter; scaled: DMSO wells 0%, SAHA wells 100%; activation, % at 9.1 µM; 3,500 compounds, 41% hits; AID 686939, 2013;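 active = activation above the solvent-only control well mean plus 3 SD, averaged across control plates, cut at about 5.2% in these data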
Large screens that a line does not name were inactive (follow-up assays come after a bar, where shown); ! = not confirmed by another sample. Shown are actives, neighbours in structure and some others; about 3.2% of the full set was active somewhere.

Cc1ccccc1CCN(C(=O)CN1C(=O)c2ccccc2S1(=O)=O)C(C(=O)NCC1CCCO1)c1ccncc1 (configuration not stated)	SMARCA2 activ 9.0 (no result: esBAF inh) | SMARCA2 act conf inactive | VP16 Luc act inactive
COc1ccccc1NC(=O)C/C(C)=N/NC(=O)c1ccccn1	SMARCA2 activ 11.9 | SMARCA2 act conf inactive | VP16 Luc act inactive
O=C(COC(=O)c1cccc(O)c1)c1ccccc1	SMARCA2 activ 8.5 | SMARCA2 act conf 13 | VP16 Luc act inactive
C[C@H]1CN([C@@H](C)CO)C(=O)c2cc(C#Cc3cccc(F)c3)cnc2O[C@H]1CN(C)CC1CCCC1	none (no result: dFosB activator, Rtt109 Vps75, Dyrk1A ADPGlo, CDK5 inh, SMARCA2 activ)
O=C(C[C@@H]1CC[C@H](NC(=O)Cc2ccccn2)[C@@H](CO)O1)NCCCN1CCOCC1	none (no result: dFosB activator, Rtt109 Vps75, Dyrk1A ADPGlo, CDK5 inh, SMARCA2 activ)
CN(C)CCNC(=O)c1cccc(-c2cnc3c(NC=O)cc(-c4cc(F)c(F)c(F)c4)cn23)c1	none (no result: dFosB activator, Rtt109 Vps75, Dyrk1A ADPGlo, CDK5 inh)
CCNC(=O)C[C@H]1CC[C@H]2[C@@H](COc3ccc(NC(=O)Nc4c(C)noc4C)cc3C(=O)N2C)O1	none (no result: dFosB activator, Rtt109 Vps75, Dyrk1A ADPGlo, CDK5 inh, SMARCA2 activ)
O=C(NC(=O)c1ccc(F)cc1)Nc1nc(-c2cccs2)cc(C(F)(F)F)n1	SMARCA2 activ 8.4 | SMARCA2 act conf inactive | VP16 Luc act inactive
CCOc1ccc(NC(=O)C/C(C)=N/NC(=O)c2cnccn2)cc1	SMARCA2 activ 8.9 | SMARCA2 act conf inactive | VP16 Luc act inactive
CCn1nc(C)c(CNC(=O)Nc2ccc3c(c2)OCO3)c1C	SMARCA2 activ 9.3 (no result: Dyrk1A ADPGlo) | SMARCA2 act conf inactive | VP16 Luc act inactive
COc1cccc(CN(C)C(=O)c2cc(COc3c(F)cccc3F)on2)c1	none
CCOCCCNc1ccc(-c2ccccc2)nn1	SMARCA2 activ 12 | SMARCA2 act conf 10 | VP16 Luc act 6.1
COc1ccc(N)cc1-n1cnnn1	none (no result: esBAF inh)
Cc1cccc(-c2nc3cc(NC(=O)C4CCCO4)ccc3o2)c1 (configuration not stated)	none (no result: esBAF inh)
CC(C)NC(=O)Nc1ccc2c(c1)C(=O)N([C@@H](C)CO)C[C@@H](C)[C@@H](CN(C)Cc1ccc(C(F)(F)F)cc1)O2	none (no result: dFosB activator, Rtt109 Vps75, Dyrk1A ADPGlo, CDK5 inh, SMARCA2 activ)
O=C(NCCO)c1cccc(Cl)c1	none
Fc1ccccc1CSc1ncn[nH]1	SMARCA2 activ 9.0 | SMARCA2 act conf inactive | VP16 Luc act inactive
O=C(Nc1nc2c(F)cc(F)cc2s1)c1ccco1	none
CC(C)CSC1=NSC2=NC(=O)/C(=C\c3cccs3)C(=N)N12	SMARCA2 activ 9.5 (no result: esBAF inh) | SMARCA2 act conf inactive | VP16 Luc act 5.3
O=C(NCc1cccnc1)Nc1ccc(Cl)c(Cl)c1	SMARCA2 activ 8.1 | SMARCA2 act conf inactive | VP16 Luc act inactive
Cc1ccc(N(C(=O)c2csnn2)C(C(=O)NC(C)(C)C)c2ccncc2)cc1 (configuration not stated)	none (no result: Rtt109 Vps75, Dyrk1A ADPGlo)
NC(=O)c1ccsc1NC(=O)c1coc2ccccc2c1=O	SMARCA2 activ 9.0 (no result: esBAF inh) | SMARCA2 act conf 22.7 | VP16 Luc act 8.9
CCOc1ccc(NC(=O)c2nccnc2CO)cc1	SMARCA2 activ 9.8 | SMARCA2 act conf inactive | VP16 Luc act 9.8
COc1ccc(CN2C[C@@H](C)[C@H](OC)CN(C)C(=O)c3ccc(NC(=O)c4nc5ccccc5s4)cc3OC[C@@H]2C)cc1	none (no result: dFosB activator, Rtt109 Vps75, Dyrk1A ADPGlo, CDK5 inh, SMARCA2 activ)
C=CCNc1ncnc2c1cnn2-c1ccc(Cl)cc1	SMARCA2 activ 11.7 | SMARCA2 act conf 8.3 | VP16 Luc act 11.5
Cc1[nH]c2ccccc2c1-c1nc2ccccc2[nH]c1=O	none
C/C(=N\NC(=O)c1nn(C)cc1Cl)c1ccncc1	SMARCA2 activ 9.5 (no result: esBAF inh) | SMARCA2 act conf inactive | VP16 Luc act inactive
O=C(Cc1ccccc1Cl)Nc1cc(S(=O)(=O)N2CCOCC2)ccc1N1CCOCC1	SMARCA2 activ 8.0 (no result: Dyrk1A ADPGlo) | SMARCA2 act conf inactive | VP16 Luc act inactive
C[C@H](CO)N1C[C@H](C)[C@@H](CN(C)C)Oc2ccc(NC(=O)CCCN(C)C)cc2CC1=O	none (no result: dFosB activator, Rtt109 Vps75, Dyrk1A ADPGlo, CDK5 inh, SMARCA2 activ)
O=C(COc1ccccc1Cl)OCC(=O)N1CCN(S(=O)(=O)c2ccccc2)CC1	SMARCA2 activ 11 | SMARCA2 act conf inactive | VP16 Luc act inactive
O=C(Nc1nccs1)c1ccc(-c2ccc(Cl)cc2Cl)o1	none (no result: esBAF inh)
COc1ccc(NC(=O)N(C)C[C@@H]2OCCCC[C@@H](C)Oc3ccc(NC(=O)Nc4ccc5c(c4)OCO5)cc3C(=O)N([C@@H](C)CO)C[C@H]2C)cc1	none (no result: dFosB activator, Rtt109 Vps75, Dyrk1A ADPGlo, CDK5 inh, SMARCA2 activ)
CC(=O)c1ccc(NC(=S)NC(=O)/C=C/c2ccc(F)cc2)cc1	none (no result: SMARCA2 activ)
O=C(COC(=O)CC1CCCC1)Nc1cc2c(cc1Cl)C(=O)c1ccccc1C2=O	esBAF inh 50.1, SMARCA2 activ 8.1 | SMARCA2 act conf 8.6 | VP16 Luc act 13.9
CC(C)(C)NC(=O)NCCc1ccccc1	SMARCA2 activ 9.9 (no result: esBAF inh) | SMARCA2 act conf 10 | VP16 Luc act 8.2
CC=Cc1ccc2n(c1=O)C[C@@H]1[C@@H](CO)[C@H](C(=O)NCCc3ccncc3)N(Cc3cncnc3)[C@H]21 (mixture of isomers)	none (no result: dFosB activator, Rtt109 Vps75, Dyrk1A ADPGlo, CDK5 inh, SMARCA2 activ)
NC(=O)c1ncn([C@@H]2O[C@H](CNCc3cc(Br)ccc3OCc3ccccc3)[C@@H](O)[C@H]2O)n1	SMARCA2 activ 16 (no result: Dyrk1A ADPGlo) | SMARCA2 act conf inactive | VP16 Luc act inactive
O=C(N/N=C/C(Br)=C/c1ccccc1)C1CC1	SMARCA2 activ 9.6 (no result: esBAF inh) | SMARCA2 act conf 10.0 | VP16 Luc act 5.6
CC(C)c1ccc(/C=C2\SC(N3CCCC3)=NC2=O)cc1	SMARCA2 activ 8.3 (no result: esBAF inh) | SMARCA2 act conf inactive | VP16 Luc act inactive
CC=Cc1ccc2n(c1=O)C[C@@H]1[C@@H](CO)[C@H](C(=O)NCCc3cn(C)cn3)[C@H]2N1C(=O)C1CC1 (mixture of isomers)	none (no result: dFosB activator, Rtt109 Vps75, Dyrk1A ADPGlo, CDK5 inh, SMARCA2 activ)
COc1cc2nc(SCc3ccc(F)cc3)n(Cc3cccs3)c(=N)c2cc1OC	none
Cc1ccc(/C=c2/sc3n(c2=O)CCCN=3)o1	esBAF inh 53, SMARCA2 activ 8.7 | SMARCA2 act conf inactive | VP16 Luc act inactive

Bioassay records (PubChem BioAssay)
